# An excerpt weighted towards active compounds, which were near 6.6% of everything screened.
# Bead autofluor = compound fluorescence in toxin protease inhibitor counterscreen; compound autofluorescence counterscreen, microsphere flow cytometry; active compounds read high; fluorescence intensity (concentration not given with the values); 360,000 tested, 3.1% active; AID 624483; in the data active = fluorescence intensity above about 16000; inconclusive = no clear call, values can overlap the other calls
# GDH-TPI inh = inhibits GDH-TPI coupling enzymes, artifact for Mtb FBA screen; GDH-TPI coupled enzyme counterscreen, NADH absorbance; inhibition, % at 4.8 µM; 360,000 tested, 1.2% active; AID 588335; in the data active = inhibition above about 30%;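 also: 0% = DMSO wells and 100% = wells lacking the enzyme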
# Anthrax LF inh2 = blocks Bacillus anthracis lethal factor protease; inhibition, % at 10 µM; multiplex microsphere protease cleavage assay, LF; 360,000 tested, 0.12% active; also: plate controls were buffer without enzyme for full effect and enzyme alone for no effect
# BoNT F protease = blocks Botulinum neurotoxin F light chain protease; Multiplex microsphere protease cleavage assay, flow cytometry; 360,000 tested, 0.22% active; AID 588497; inhibition, % at 10 µM; in the data active = inhibition above about 35%, passing the limit was not always enough; inconclusive = no clear call, values can overlap the other calls; also: plate controls were buffer without enzyme for full effect and enzyme alone for no effect
# BoNT-A LC inh2 = BoNT A light chain protease inhibition | 360,000 tested, 0.17% active | inhibition, % at 10 µM | multiplex microsphere protease substrate cleavage, flow cytometry; also: plate controls were buffer without enzyme for full effect and enzyme alone for no effect
# FBA Mtb inh = Mtb fructose-bisphosphate aldolase inhibition | 360,000 tested, 2.3% active | AID 588726 | inhibition, % at 1 µM | P9WQA3 | purified M. tuberculosis FBA, fluorescence read-out; in the data active = inhibition above about 27%;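 also: 0% = vehicle and 100% = reference inhibitor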
# Target sequence (P9WQA3 whole entry, looked up): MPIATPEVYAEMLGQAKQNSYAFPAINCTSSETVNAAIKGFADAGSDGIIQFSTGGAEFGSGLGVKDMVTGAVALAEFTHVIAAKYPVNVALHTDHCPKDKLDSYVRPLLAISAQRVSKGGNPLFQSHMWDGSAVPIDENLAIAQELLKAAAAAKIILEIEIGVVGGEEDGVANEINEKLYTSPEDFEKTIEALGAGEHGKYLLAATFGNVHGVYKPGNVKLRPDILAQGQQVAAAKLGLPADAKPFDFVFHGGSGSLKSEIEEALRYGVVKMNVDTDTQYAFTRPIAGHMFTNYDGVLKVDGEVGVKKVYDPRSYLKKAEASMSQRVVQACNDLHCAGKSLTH
# An asterisk follows results filed as active; ? = inconclusive; . = no result shown; + = active, no number; ! = not active in a repeat. Rule as the data show it, unless noted: active = inhibition above about 30%; inconclusive = no clear call, values can overlap the other calls; inactive = below that.
SMILES,Bead autofluor,GDH-TPI inh,Anthrax LF inh2,BoNT F protease,BoNT-A LC inh2,FBA Mtb inh
COc1cc(OCc2ccccc2)c2c(CCC(=O)O)cc(=O)oc2c1,3270,22,-5,-5,0,+
C=CCn1c(O)c(C=NCCN2CCOCC2)c(=O)[nH]c1=S,?,48*,-12,?,-1,-3
COc1ccc(-c2nnc(N)s2)cc1,23923*,-5,-6,-5,-1,6
CCn1c(SCC(=O)c2c[nH]c3ccccc23)nnc1-c1cccs1,.,10,.,.,.,0
Cc1ccc(OC(C)C(=O)Nc2ccc(S(=O)(=O)Nc3cc(C)on3)cc2)cc1 (stereo not drawn),21520*,-7,-19,6,?,-3
CSc1ccc(CN2CCN(C(=O)Cc3ccccc3)CC2)cc1,.,31*,.,.,.,2
CCOC(=O)c1c(C)c(C(=O)NCCOC)c(C)n1CC,23521*,-7,-2,-1,1,1
COc1ccc(NC(=O)CN2CCN(c3ccccn3)CC2)cc1Cl,3485,-3,17,-12,-1,+
C[C@@H]1CC=C[C@H]2[C@H]1C(=O)N(Cc1ccccc1)[C@H]2c1cccc([N+](=O)[O-])c1,4083,0,-2,-6,-1,1
CCOC(=O)c1cc(N)cc([N+](=O)[O-])c1,2374,7,-2,-8,-1,1
COc1cc(C(=O)N2CCN(C(=O)C(Cc3cc(C)ccc3C)NC(C)=O)CC2)cc(OC)c1OC (stereo not drawn),22028*,-3,-3,1,3,2
O=C(CSc1nnc(-c2ccc(O)cc2)o1)Nc1ccccc1Br,4896,5,-1,-5,0,1
COc1ccc2c(c1)CCc1c(C(=O)NCc3ccco3)noc1-2,24173*,8,-4,-3,?,1
CCCC[n+]1ccn(-c2nc3ccccc3nc2[N-]S(=O)(=O)c2cccs2)c1,4134,-2,-2,?,?,17
Cc1ccc(S(=O)(=O)N(C)c2ccccc2C(=O)Nc2c(F)cccc2F)cc1,4053,1,10,11,4,0
NC(=O)CC(NC(=O)Cc1ccc(Cl)cc1)c1ccc(NCc2ccccc2)c([N+](=O)[O-])c1 (stereo not drawn),3665,6,3,-8,-1,-3
COc1ccc(CC2(CO)COc3ccccc3C2=O)cc1 (stereo not drawn),5366,9,8,-4,0,-2
Cc1cc(N(CN2CCCC2=O)C(=O)c2ccccc2)no1,23950*,6,0,-5,-2,8
NC(=S)c1cc2ccc(O)cc2oc1=O,3190,16,1,7,0,+
N#Cc1nc(COc2ccccc2)oc1N1CCN(Cc2ccccc2)CC1,4305,-1,-1,-2,0,-8
CS(=O)(=O)Cc1ccc(C(=O)N(CCc2ccccc2)Cc2ccccc2)cc1,?,2,-4,-17,-2,1
CCOc1cc(C2NC(=O)NC(C)=C2C(=O)NCc2ccccc2)c(Cl)cc1O (stereo not drawn),20868*,-4,0,1,0,5
CCn1c(SCC(=O)N2CCCCC2C)nnc1-c1ccco1 (stereo not drawn),3502,-1,-3,12,0,0
CCOc1ccc(NC(=O)OCCN2CCN(CCc3ccccc3)C(C)C2)cc1 (stereo not drawn),3185,6,0,-2,0,-1
Fc1cccc(C2NC(=S)NC3=C2N2CCC3CC2)c1 (stereo not drawn),17015*,1,-4,-3,-2,0
SMILES,Bead autofluor,GDH-TPI inh,Anthrax LF inh2,BoNT F protease,BoNT-A LC inh2,FBA Mtb inh
Cc1ccc(C(C)NC(=O)c2ccco2)cc1C (stereo not drawn),21456*,0,-1,-6,-2,1
Cc1ccc2[nH]c(=O)c(-c3noc(C(C)C)n3)cc2c1,5559,10,1,3,0,21
O=C(CCCN1C(=O)c2ccccc2C1=O)Nc1nnc(C2CC2)s1,2588,2,-1,0,1,1
CCCCC(=O)NC(=S)Nc1cccc(NC(=O)c2ccco2)c1,2170,10,-1,4,1,1
COc1ccc(CN2C(=O)c3cccnc3C2Nc2cc(Cl)ccc2OC)cc1 (stereo not drawn),21495*,-3,-4,-10,-1,0
CCOC(=O)c1c(N)nn(C(=O)C(C)C)c1-c1ccc(OC)cc1,16326*,12,-2,1,0,-2
CCN1CCC[C@H]1CNCCCn1cnc2c(SC)ncnc21,3721,2,-3,-7,0,1
CN(C)c1ccc2nc3ccc(=O)cc-3sc2c1,2898,11,-2,-3,4,0
Nc1nnc(CC(=O)N/N=C/c2ccc(-c3cccc(C(=O)O)c3)o2)s1,3631,46*,-8,-3,-2,4
COc1cccc(-n2c(SC)nnc2-c2cnccn2)c1,20539*,4,-9,6,6,6
Nc1c(C(=O)N2CCCCC2)sc(=S)n1-c1ccccc1,21338*,11,0,-2,-1,0
CCc1ccc(OC(=O)c2cccnc2)cc1,3031,3,37*,-6,-3,5
COC(=O)C1=C(C)NC(C)=C(C(=O)OC)C1C(=O)OCc1nnc(-c2ccccc2Cl)o1,6831,6,5,-2,-1,2
Cc1cc(C(=O)NCCN2CCCCC2C)n(-c2ccccc2)n1 (stereo not drawn),7490,-2,7,-8,0,7
O=Cc1ccc(OC(=O)C2CC(=O)N(c3ccc(F)cc3)C2)cc1 (stereo not drawn),5951,31*,-4,-6,0,-1
O=C(/C=C/c1ccc(O)c(O)c1)O[C@@H]1C[C@](O)(C(=O)O)C[C@@H](O)[C@H]1O,5629,50*!,4,1,0,1
CC(C)(C)c1ccccc1NC(=O)c1cccnc1,16565*,6,0,-3,?,1
Cc1ccc2nc(SCC(=O)NCc3ccco3)nc(=O)n2c1,?,11,-11,-31,-20,0
CCN(CC)CCCn1c2c(c(SCC(=O)Nc3nc4ccccc4s3)nc1=O)CCC2,?,4,?,?,?,5
CCOC(=O)c1cnc(-n2nc(C)cc2C)nc1Nc1ccc(OC)cc1,?,11,10,-21,-4,3
COc1ccc(-c2nnc(SCc3cc(C)ccc3C)n2N)cc1,9522,-4,-4,-3,-1,1
O=c1nc(/C=C/c2cc([N+](=O)[O-])ccc2Cl)cc(C(F)(F)F)[nH]1,22027*,2,0,3,3,3
CCn1c2ccccc2c2cc(NC(=O)N3CCCCC3)ccc21,3581,-2,-3,-11,0,15
Cc1oc(-c2ccc(F)cc2)nc1CN1CCCC(C(=O)N2CCOCC2)C1 (stereo not drawn),4851,1,-1,0,-1,-3
C=CCn1c(SCc2c(C)noc2C)nc2sc3c(c2c1=O)CCCCC3,24051*,-3,-1,-6,-2,-4
Cc1ccc(-c2cc(C(=O)Nc3sc4c(c3C(=O)NCc3ccco3)CCC4)[nH]n2)c(O)c1,2018,16,0,2,0,2

# Screening data: PubChem, several laboratories
